This passage reports INHIBITION results from ChEMBL document CHEMBL4513216, “Probing the Open Global Health Chemical Diversity Library for Multistage-Active Starting Points for Next-Generation Antimalarials” (ACS Infect Dis, 2020).

Each structure is given as a SMILES string. In all, about 65,000 compounds went through this assay and about 2,100 (3.2%) showed an effect of 50% or more. The median lay at about -52%. The list comes from a sample in which strong results are over-represented; it also holds similar structures and randomly drawn compounds.

For this experiment, the system named is Plasmodium falciparum. As to the kind of experiment: Screen against P. falciparum Asexual Blood Stage (ABS), at 5uM. Format: functional, Dd2. The note with it: tested at 5 uM.
For the molecule `COCCN1Cc2ccccc2C2(CCN(C(=O)c3ccco3)CC2)C1`, the INHIBITION is given as -50.4%. With `c1cnc(N2CCC3(COCc4cnc(-c5cccnc5)nc43)C2)nc1` (stereo not drawn) the figure was -78.5%. With `O=S(=O)(NCc1ccccc1)N(Cc1ccccn1)CC1CCCO1` (stereo not drawn) the figure was -181%; with `CCCc1ncc(CN(CCOC)Cc2cccs2)cn1`, -70.2%. With `Cc1ccc(CN2CC[C@H]3[C@H](CC(Cn4cccn4)N3C)C2)s1` (stereo partly drawn) the figure was 62.7%; with `Cc1c[nH]c(C2CCCN(C(=O)CCc3c(C)n[nH]c3C)C2)n1` (stereo not drawn), -98.1%; with `CC(C)c1cc(NC(=O)CNC2CCc3ncnn3C2)on1` (stereo not drawn), -54%. As for `COC(=O)c1cccn1C1CCN(Cc2ccccc2)CC1`, the INHIBITION is on record as -122%. On to `O=C(NC[C@H]1OC[C@@H](NC2CCC2)[C@@H]1O)Nc1ccccc1`, for which the INHIBITION was -141%.

For `c1ccc(-c2ncc(CN3CCCCC3CCn3cccn3)cn2)nc1` (stereo not drawn), the INHIBITION is recorded as 51%.

`CCCc1ccc(S(=O)(=O)Nc2ccc(=O)n(C)c2)cc1`: the INHIBITION was found to be -53.7%. To `COc1cccc(CN2CCCCC2CN2CCOCC2)c1F` (stereo not drawn) belongs 4.8%.

For `COCCn1cncc1CN1CCCC(C(=O)Cc2ccccc2)C1` (stereo not drawn), the INHIBITION is recorded as -43.6%.

With `N#Cc1ccc(F)c(CN2CCCC2Cn2cccn2)c1` (stereo not drawn), the INHIBITION is reported as -15.1%. `COCC(=O)Nc1ccc(C)cc1-c1nc(C2CC2)no1`: the INHIBITION was -92.7%.

On to `CC1CCN(CCNC(=O)c2ccn(-c3ccc(F)cc3)n2)CC1`, for which the INHIBITION came out at 60.9%.

Turning to `COCCNc1nc(C2CCCC2)nc2c1CCNCC2`, the INHIBITION was 54.1%.

As for `CSC1=Nc2c(cnn2-c2ccccc2)C2=NCCCN12`, the INHIBITION is 9.95%. With `Cc1ccc(S(=O)(=O)N2C[C@H](C3CC3)[C@@H](N)C2)cc1F` the figure was 14.8%; with `c1cn(-c2ccc(N3CCC(NC4CC4)CC3)cc2)cn1`, 18.4%. Regarding `Cc1cc(F)cc(S(=O)(=O)NCCCN2CCC(O)CC2)c1`, the INHIBITION is given as -34.8%. As to `CCNC(=O)N(C)C1CCN(Cc2ncc(C)c(OC)c2C)CC1`, the INHIBITION stood at 69%. Turning to `CNCC(=O)N1CCC(c2ccnc(Nc3ccc(C)cn3)n2)C1` (stereo not drawn), the INHIBITION is reported as -163%. To `CC(C)c1nc(C2CCCN(Cc3nnc(C4CC4)o3)C2)no1` (stereo not drawn) belongs -52.6%; to `CCN(CCO)C[C@@H]1CN(C(=O)c2ccc(C)s2)C[C@@H]1CO`, -69.5%. To `CCN(Cc1ccncc1)C(=O)CCn1c(C)cc2ccccc21` belongs 56.5%; to `Cc1ccc(C)c(OC2CCN(C(=O)CNc3ccccc3Cl)CC2)c1`, -76.6%; to `COc1ccc(C2CCCCCN2S(C)(=O)=O)cc1` (stereo not drawn), -92.8%.

Consider `CN(Cc1cccnc1)C1CC2(CCN(Cc3cccnc3)CC2)C1`, for which the INHIBITION is given as -8.45%.

`Cn1nc2c(cc1=O)CN(Cc1coc(-c3ccccc3)n1)CC2`: the INHIBITION was determined as -138%. To `COc1ccc(S(=O)(=O)NC(=O)COc2ccc3c(c2)CCC3)cc1` belongs -119%; to `CCC(=O)N1CCCC1c1ccsc1` (stereo not drawn), -72.1%; to `Cn1ccnc1CN1CCC(F)(F)C2(CCN(c3cccnc3)C2)C1` (stereo not drawn), 60.4%.

Consider `CCc1ccc2nc(C)cc(C(=O)N[C@@H]3CNC[C@H]3O)c2c1`, for which the INHIBITION stood at -22%.

For `Cc1ccc2c(c1)CCC21CCN(C(=O)CO)CC1`, the INHIBITION stood at -19.8%.

For `CN(Cc1cscn1)C(=O)C(c1ccccc1)N1CCSCC1` (stereo not drawn), the INHIBITION was 13.8%. To `CCOC(=O)N1CCN(c2nc(CCN)nc3sc(C)c(C)c23)CC1` belongs 66.1%; to `Cc1ncccc1Oc1nccnc1C1CCCN(C(C)C)C1` (stereo not drawn), -26.3%.

With `CCOC1COC2(CCN(C(=O)c3cccc(C)n3)CC2)C1` (stereo not drawn), the INHIBITION came out at -46%. With `Cc1ccc(NC(=O)Nc2cnc(N3CCN(C)CC3)nc2)cc1` the figure was 59.3%; with `Cc1noc(C)c1CN1CCC[C@]2(C[C@@H](Oc3ccccn3)CO2)C1`, -61.7%. With `Cc1noc(C2CCN(C(=O)c3ccc(C(F)(F)F)nc3)CC2)n1` the figure was 57%. With `Cc1cnn(CC(C)NCc2ccc(-n3cccn3)cc2)c1` (stereo not drawn) the figure was -72.7%; with `CCC(NC(=O)COC)c1ccccc1OCC(=O)N1CCCC1` (stereo not drawn), -191%. Turning to `CCOCC(O)CN1CCN(C(=O)c2ccc(OC)cc2)CC1` (stereo not drawn), the INHIBITION was -24.3%. With `c1nc(CCNc2nc(C3CC3)nc3c2CCNCC3)c[nH]1` the figure was -79.3%; with `COc1ccc(Oc2cncc(C3CCCN3C(C)=O)n2)cc1` (stereo not drawn), -40.9%. With `NC1CCCCN(Cc2cc(C3CCCCC3)no2)C1` (stereo not drawn) the figure was 62%; with `CCCS(=O)(=O)N1C[C@H]2CC[C@@H](C1)N(Cc1cscn1)C2=O`, -60%. With `Cc1cc(CN(C)c2nc(-c3ccccn3)nc3c2CCNCC3)n[nH]1` the figure was 69.2%. As to `O=S(=O)(c1ccc(Cl)s1)N1CCCn2ncnc21`, the INHIBITION is given as -131%. With `c1cnn(CC2CCCCN2Cc2cn3ccsc3n2)c1` (stereo not drawn) the figure was -19.1%. With `COc1ccc(CNC2CCN(c3ccccc3)C2)c(OC)c1OC` (stereo not drawn) the figure was 55.2%. To `O=C(CCCOc1ccccc1F)NCCCC(=O)Nc1cn[nH]c1` belongs -97.2%; to `CC(NC(=O)CN1CCN(c2ccncc2Cl)CC1)c1ccco1` (stereo not drawn), -106%.

Consider `CC(C)Nc1nc2c(c(N(C)C)n1)CCN(Cc1nccn1C)CC2`, for which the INHIBITION was 54.5%. With `N#Cc1cc(C#N)c(SCC(=O)Nc2ccc(F)cc2)nc1N` the figure was 67.3%; with `CCN1CCN2CCCN(S(=O)(=O)c3cccc(F)c3)C2C1=O` (stereo not drawn), 24.6%. With `CC1c2ncc(Cn3cccn3)n2CCN1Cc1ccccn1` (stereo not drawn) the figure was -88.5%. To `Cc1noc(C(C)C)c1C(=O)NCC1CCN(c2ccccc2)C1` (stereo not drawn) belongs 35.6%. As to `Cc1cccn2cc(CN3CCCC(O)C3)nc12` (stereo not drawn), the INHIBITION is recorded as -34.8%.

As to `CC1CCCN(Cc2ccc(C(N)=O)cc2)C1` (stereo not drawn), the INHIBITION is listed as -118%. With `CCn1ccnc1CN1CCCN(C(=O)c2ccnc(C)n2)CC1` the figure was -61.7%; with `Cc1cc(C)c(CNC(=O)CCC2CCCO2)c(=O)[nH]1` (stereo not drawn), 53.2%; with `O=C(Nc1cccc(N2CCCC2)c1)C1CCCN1c1nccs1` (stereo not drawn), -129%. To `Cc1nc(C)n(CC2CCCN2Cc2cn3ccsc3n2)n1` (stereo not drawn) belongs -20.5%; to `COc1cccc(CN2CCCC(Nc3cccc(F)c3)C2)c1O` (stereo not drawn), 67.3%.

As for `c1cc(-c2cnccn2)cc(-c2ccn(CCN3CCCC3)n2)c1`, the INHIBITION is listed as 69.1%. To `Cn1nccc1-c1ncc2c(c1C(=O)O)CCN(Cc1ccccc1)C2` belongs -41.8%; to `Cc1nccn1CCCn1cncc1-c1ccc2c(c1)CC(C)N2C` (stereo not drawn), 49.8%; to `Cc1nn(C)cc1CN1CCCCCC1c1ccccc1Cl` (stereo not drawn), -104%. With `CC(NC(=O)Cn1cc(-c2ccccc2)cn1)C1CC1` (stereo not drawn) the figure was -158%; with `COCC1Cn2nnc(-c3cnn(C)c3)c2CN1Cc1ccc(C)s1` (stereo not drawn), -9.62%.

For `COc1cc(-c2cccc3c2OC(CN)C3)cc(OC)c1OC` (stereo not drawn), the INHIBITION came to 46.9%. In the case of `CC(C)(C)n1ncc2c1CCCC2NCc1cccc2c1OCO2` (stereo not drawn), the INHIBITION stood at 56.8%. With `NC(=O)C1(c2cnccn2)CCCN1Cc1ccncc1` (stereo not drawn) the figure was -58.5%; with `CCCNc1ncc(-c2cc(C3CC3)nc(N)c2C#N)cn1`, 55.8%; with `CC(C)NC(=O)C1CCN(C(C)C(=O)N2CCc3sccc3C2)CC1` (stereo not drawn), -14.7%. To `O=C1NCc2ccccc2CC12CCCN(CCCc1ccccc1)C2` (stereo not drawn) belongs 39.2%. With `CCOCc1cnc2n1CCN(C(=O)c1cn(C)c3ccccc13)C2C` (stereo not drawn) the figure was -9.29%; with `COc1ccc(CN(C)CC(O)COCc2ccccc2Cl)c(OC)c1` (stereo not drawn), -5.65%. Take `CC(C)N(C)C(=O)c1ccc(CNc2ccncc2Cl)cc1`: the INHIBITION is reported as 24.6%.

In the case of `Cc1ccc(-c2nc(CCNC(=O)NC3CCC(O)CC3)co2)cc1` (stereo not drawn), the INHIBITION is -137%. With `CCC(=O)Nc1cccc(OCC(=O)N2C[C@H]3CC[C@H]2C3)c1` the figure was -137%.

For `Cc1c[nH]nc1C1CCCCN1C(=O)CCn1nccc1C` (stereo not drawn), the INHIBITION is -97%.

In the case of `NC(=O)CN1CCC(OCc2ccc(Cl)c(Cl)c2)CC1`, the INHIBITION is 32.6%. With `O=C(NCCO)C1(Cc2ccccc2-c2cccnc2)CCOCC1` the figure was -31.7%; with `OCCN(CCO)Cc1ccc(Br)c2cccnc12`, -26.05%. With `COc1ccc(-c2ccc(C3CNCCO3)nc2)cc1` (stereo not drawn) the figure was 65%; with `CC(C)c1ncc(Cl)c(C(=O)N2CCN(C3CCCC3)CC2)n1`, -16.7%; with `Cc1nc(CNC(=O)Nc2ccc3c(c2)CCCC(=O)N3)sc1C`, -39.6%. For `COCC1CN(S(=O)(=O)Cc2ccccc2)Cc2c1cnn2C` (stereo not drawn), the INHIBITION is -54.3%. For the molecule `CC(C)(C)c1csc(CCNC(=O)[C@H](c2ccccc2)n2cnnn2)n1`, the INHIBITION is -92.7%.

On to `CN(Cc1ccccn1)C(CO)c1cccc(Br)c1` (stereo not drawn), for which the INHIBITION was found to be -68.3%. With `Cc1cc(N2CCC3(CCCN(CCO)C3=O)C2)nc2ccccc12` (stereo not drawn), the INHIBITION is on record as 19.1%.

`CN(C)CC(=O)N1CC2(CCN(S(=O)(=O)c3ccccc3)C2)C1`: the INHIBITION is recorded as -21%. To `CCc1nc(C2NC3(CCCC3)C(=O)N2CC2CC2)cs1` (stereo not drawn) belongs -67.6%; to `Cc1nn(C)c(C)c1C1CCCN1Cc1nc(C)c2ccccc2n1` (stereo not drawn), -19.2%. Take `CCc1cnc(N2CCC3(CCN(Cc4cccc(C)c4)C3=O)C2)nc1` (stereo not drawn): the INHIBITION is reported as 44.1%. Consider `O=C([C@@H]1Cc2[nH]cnc2CN1C(=O)NC1CCCCC1)N1CCCC1`, for which the INHIBITION came out at -56.1%. To `Cc1cccc(C(CNC(=O)NCc2cc[nH]n2)N2CCOCC2)c1` (stereo not drawn) belongs 53%; to `Cc1c(C)n(CC(O)CN2CCOCC2)c2c(Cl)cccc12` (stereo not drawn), -15.7%; to `CCc1cccc(N2CCC(NC(=O)c3ccco3)CC2)c1`, 60.4%.
